FID counter = compounds displacing fluorescent DNA intercalator, primary screen, artefact control for HCV NS3 helicase inhibitor project, biochemical, FID fluorescence. DNA fluorescent intercalator displacement. inhibition, % at 7.9 µM. actives 0.17% (n = 290,000). AID 1845, 2009; in the data active = inhibition above about 37%;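 also: 0% = vehicle and 100% = reference compound; higher means more ethidium bromide displaced from hairpin DNA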
IEC-6 tox = cytotoxicity in IEC-6 intestinal epithelial cells, primary screen, cytotoxicity control for KLF5 inhibitor project, cell-based, luminescence; actives 0.78% (n = 290,000); IEC-6 cytotoxicity, luminescence viability; inhibition, % at 5 µM;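 also: 0% = plate median of test compound wells and 100% = cytotoxic reference compound wells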
Ba/F3 V617F tox = reduced viability of JAK2V617F-dependent Ba/F3 cells, primary screen, JAK2V617F inhibitor project, cell-based, Ba/F3 EpoR-JAK2V617F, luminescence. actives 1.1% (n = 220,000). AID 1446, 2008. ATP luminescence. inhibition, % at 5.6 µM;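 active = inhibition above the campaign mean plus 3 SD over all tested compounds, cut at about 24% in these data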;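 also: cytokine-independent growth of Ba/F3 cells driven by EpoR plus mutant JAK2; 0% = DMSO-treated cells and 100% = JAK inhibitor I control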
BaF3 tox = parental Ba/F3 cell viability inhibition, counter-screen for JAK2V617F inhibitor project, murine pro-B, CellTiter-Glo luminescence. CellTiter-Glo ATP luminescence. inhibition, % at 5.6 µM. actives 1.1% (n = 220,000);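 active = inhibition above a per-campaign cutoff, the mean inhibition of all tested compounds plus 3 SD, cut at about 27% in these data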;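 also: 0% = DMSO wells and 100% = JAK Inhibitor I control wells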
KLF5 inhibitor = KLF5 expression inhibitors, primary screen, DLD-1 cells, luminescence. actives 0.23% (n = 290,000). inhibition, % at 5 µM. DLD-1 KLF5 promoter-luciferase reporter;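 active = inhibition above a per-plate limit of that plate's mean compound inhibition plus 3 SD, cut at about 60% in these data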;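 also: 0% = DMSO wells and 100% = LY294002 at 200 µM; higher means less KLF5 promoter-driven luciferase light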
GPR7 antagonist = GPR7 receptor antagonists, primary screen, cell-based, fluorescence, single concentration | inhibition, % at 4.4 µM | actives 1.1% (n = 290,000) | Neuropeptides B/W receptor type 1 (Homo sapiens), P48145 | AID 1861, 2009 | GPR7-expressing cells, fluorescence antagonist assay; in the data active = inhibition above about 16%, passing the limit was not always enough;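 also: cells stimulated with the agonist NPW; 0% = agonist with vehicle and 100% = vehicle without agonist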
Target sequence (P48145 whole entry, looked up): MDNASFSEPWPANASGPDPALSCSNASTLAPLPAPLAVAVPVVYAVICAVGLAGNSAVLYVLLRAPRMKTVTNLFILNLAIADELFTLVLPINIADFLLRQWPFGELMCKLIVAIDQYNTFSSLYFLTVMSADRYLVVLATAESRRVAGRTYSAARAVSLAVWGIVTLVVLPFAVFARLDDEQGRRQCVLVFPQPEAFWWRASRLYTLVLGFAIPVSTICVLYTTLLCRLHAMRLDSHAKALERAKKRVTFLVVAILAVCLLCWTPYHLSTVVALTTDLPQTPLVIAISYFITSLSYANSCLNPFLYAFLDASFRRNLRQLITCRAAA
GPR7 antag conf = GPR7 receptor antagonists, confirmation, cell-based, fluorescence, single concentration; inhibition, % at 4.4 µM; AID 1952, 2009; shares compounds with GPR7 antagonist; actives 52% (n = 2,400); GPR7-expressing cells, calcium fluorescence antagonist mode; in the data active = inhibition above about 24%;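 also: stimulated with the GPR7 agonist NPW; 0% = agonist plus vehicle and 100% = vehicle alone without agonist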
MCHR1 antagonist = MCHR1 antagonists in cells, counter-screen for GPR7 antagonist project, cell-based, fluorescence, human; shares compounds with GPR7 antagonist; MCHR1-expressing cells, fluorescence antagonist assay; inhibition, % at 4.4 µM; actives 62% (n = 2,400); AID 2148, 2009;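 also: 0% = vehicle with agonist and 100% = vehicle without agonist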
Starred values were filed as active, the others as inactive. The list is not random: actives were taken first. Their share in the collection is about 2.6%. Rule as the data show it, unless noted: active = inhibition above about 22%; inactive = the rest.

Results for CCN(Cc1ccccc1)C(=O)CS(=O)(=O)c1ccccc1 ?
FID counter: -0.7; IEC-6 tox: -3.9; Ba/F3 V617F tox: -1.3; BaF3 tox: 0.1; KLF5 inhibitor: -2.9; GPR7 antagonist: -3.4

What do the screens show for `O=C1N=C(N2CCOCC2)S/C1=C/c1ccc(-c2ccc(F)cc2)o1`?
FID counter: -20.0; IEC-6 tox: 4.5; Ba/F3 V617F tox: 1.8; BaF3 tox: 4.4; KLF5 inhibitor: 19.1; GPR7 antagonist: -6.9

How did CCC(C)c1ccc(C(C)NC(=S)NC2CCCCC2)cc1 (configuration not stated) do in these assays?
FID counter: -22.9; IEC-6 tox: 1.0; KLF5 inhibitor: 6.4; GPR7 antagonist: 46.0*; GPR7 antag conf: 19.4; MCHR1 antagonist: 56.7*

Results for Cc1cc(C)n(-c2ccc(C(=O)Nc3ccc(S(=O)(=O)NCc4ccco4)cc3)cc2)n1 ?
FID counter: -20.9; IEC-6 tox: 4.3; Ba/F3 V617F tox: 0.8; BaF3 tox: 12.7; KLF5 inhibitor: 6.1; GPR7 antagonist: 45.5*; GPR7 antag conf: 67.2*; MCHR1 antagonist: 70.1*

How did CN(C(=O)c1ccc(S(=O)(=O)NC2CCCC2)cc1)C1CCCCC1 do in these assays?
FID counter: -33.4; IEC-6 tox: 3.8; Ba/F3 V617F tox: 0.2; BaF3 tox: 0.2; KLF5 inhibitor: -15.1; GPR7 antagonist: 29.8*; GPR7 antag conf: 45.7*; MCHR1 antagonist: 21.5*

Results for O=C(NCc1ccncc1)C1CCCN(S(=O)(=O)Cc2ccccc2)C1 (configuration not stated) ?
FID counter: 2.6; IEC-6 tox: -6.0; Ba/F3 V617F tox: -2.2; BaF3 tox: -1.0; KLF5 inhibitor: -27.5; GPR7 antagonist: -16.8

Results for O=C(CCN1C(=O)c2ccccc2C1=O)Nc1ccc2c(c1)OCCO2 ?
FID counter: -2.2; IEC-6 tox: 0.3; Ba/F3 V617F tox: -2.5; BaF3 tox: -1.4; KLF5 inhibitor: -1.1; GPR7 antagonist: 23.0*; GPR7 antag conf: 0.2; MCHR1 antagonist: -1.4

How did C#CCOCCOCCOCCNc1nc(N2CCN(C(=O)[C@H](CCC(=O)O)n3cc(C(N)Cc4ccc(O)cc4)nn3)CC2)nc(N2CCN(C(=O)[C@H](Cc3cc4ccccc4[nH]3)n3cc(C(N)[C@H](C)CC)nn3)CC2)n1 (some centres not stated) do in these assays?
FID counter: 20.2; IEC-6 tox: -0.4; Ba/F3 V617F tox: -2.4; BaF3 tox: 0.2; KLF5 inhibitor: -9.6; GPR7 antagonist: -13.6

Results for COc1ccc2cc(C(=O)NCc3ccccc3)c(=O)oc2c1 ?
FID counter: -10.2; IEC-6 tox: 2.9; KLF5 inhibitor: -57.1; GPR7 antagonist: 34.3*; GPR7 antag conf: 12.1; MCHR1 antagonist: 1.0

How did CN(C)c1ccc(/C=C/c2cccc[n+]2[O-])cc1 do in these assays?
FID counter: -5.2; IEC-6 tox: -10.3; Ba/F3 V617F tox: -3.5; BaF3 tox: -5.9; KLF5 inhibitor: -46.2; GPR7 antagonist: -8.4

How did C=CCn1c(SCC(=O)Nc2ccc(C)cc2C)nnc1-c1cccnc1 do in these assays?
FID counter: -13.9; IEC-6 tox: 2.9; Ba/F3 V617F tox: 0.1; BaF3 tox: 4.7; KLF5 inhibitor: -4.9; GPR7 antagonist: -1.3

Results for CCN(Cc1ccccc1)C(c1ccccn1)c1nnnn1C(C)(C)CC (configuration not stated) ?
FID counter: -24.1; IEC-6 tox: -2.0; Ba/F3 V617F tox: -5.2; BaF3 tox: -1.1; KLF5 inhibitor: 7.5; GPR7 antagonist: 21.9*; GPR7 antag conf: 25.3*; MCHR1 antagonist: 55.9*

What do the screens show for `O=C(C/C=N\OCc1ccc([N+](=O)[O-])cc1)Nc1ccc(Cl)cc1`?
FID counter: 5.6; IEC-6 tox: 1.9; Ba/F3 V617F tox: -1.9; BaF3 tox: 0.7; KLF5 inhibitor: -7.3; GPR7 antagonist: 25.5*; GPR7 antag conf: 30.6*; MCHR1 antagonist: 39.8*

Results for COc1ccc(S(=O)(=O)N(CCCN2CCCC2=O)Cc2cc3cc(C)c(C)cc3[nH]c2=O)cc1 ?
FID counter: -11.6; IEC-6 tox: -1.2; Ba/F3 V617F tox: -0.7; BaF3 tox: 2.2; KLF5 inhibitor: 10.3; GPR7 antagonist: 7.8

How did COC(=O)c1ccc(-c2ccc(/C=N/NC(=O)CC3(C)OCCCO3)o2)cc1 do in these assays?
FID counter: -15.2; IEC-6 tox: -0.1; Ba/F3 V617F tox: -3.0; BaF3 tox: -0.5; KLF5 inhibitor: -36.2; GPR7 antagonist: 23.9*; GPR7 antag conf: 0.1; MCHR1 antagonist: 11.5

Results for CC(=O)Nc1ccc(Sc2ncccc2C(=O)Nc2ccc(OC(F)(F)F)cc2)cn1 ?
FID counter: -10.8; IEC-6 tox: 7.1; Ba/F3 V617F tox: 1.6; BaF3 tox: 11.1; KLF5 inhibitor: 7.4; GPR7 antagonist: 96.8*; GPR7 antag conf: 98.3*; MCHR1 antagonist: 102.5*

What do the screens show for `O=C(CN1CCN(CC(=O)Nc2ccccc2Cl)CC1)Nc1ccc(F)c(F)c1`?
FID counter: -10.4; IEC-6 tox: -5.8; KLF5 inhibitor: -8.6; GPR7 antagonist: 48.0*; GPR7 antag conf: 42.5*; MCHR1 antagonist: 60.7*

How did COc1cc(C(=O)NNC(=S)NC(=O)c2ccc3c(c2)OCO3)cc(OC)c1OC do in these assays?
FID counter: -18.2; IEC-6 tox: 6.2; Ba/F3 V617F tox: 0.1; BaF3 tox: -1.6; KLF5 inhibitor: -2.5; GPR7 antagonist: 4.7

What do the screens show for `COc1cc(C(=O)NCCCNc2ccc([N+](=O)[O-])cc2)cc(OC)c1OC`?
FID counter: 6.2; IEC-6 tox: 3.3; Ba/F3 V617F tox: -0.2; BaF3 tox: 4.8; KLF5 inhibitor: -14.1; GPR7 antagonist: 18.2

How did Cn1nc(C(F)(F)F)c(-c2ccccc2)c1N do in these assays?
FID counter: 0.4; IEC-6 tox: -6.3; Ba/F3 V617F tox: -6.4; BaF3 tox: 1.9; KLF5 inhibitor: -44.9; GPR7 antagonist: -9.4

How did CC(=O)N1CCN(C(=O)CCc2c[nH]c3ccccc23)CC1 do in these assays?
FID counter: -2.2; IEC-6 tox: 0.7; Ba/F3 V617F tox: 1.4; BaF3 tox: 4.4; KLF5 inhibitor: -24.1; GPR7 antagonist: 5.7

Source: PubChem BioAssay
